Key:
[1] = molecular target: T1, Aspartate--tRNA(Asp/Asn) ligase (Mycobacterium tuberculosis (strain ATCC 25618 / H37Rv)) (UniProt P9WFW3); test: Assay for Asp RNA synthetase-1 from Mycobacterium tuberculosis; assay type: functional; set-up: scale not given: direction of the effect not stated beside the values; settings: 30 µM; note: in the data most compounds retested in dose-response had high values
T1 sequence (whole entry): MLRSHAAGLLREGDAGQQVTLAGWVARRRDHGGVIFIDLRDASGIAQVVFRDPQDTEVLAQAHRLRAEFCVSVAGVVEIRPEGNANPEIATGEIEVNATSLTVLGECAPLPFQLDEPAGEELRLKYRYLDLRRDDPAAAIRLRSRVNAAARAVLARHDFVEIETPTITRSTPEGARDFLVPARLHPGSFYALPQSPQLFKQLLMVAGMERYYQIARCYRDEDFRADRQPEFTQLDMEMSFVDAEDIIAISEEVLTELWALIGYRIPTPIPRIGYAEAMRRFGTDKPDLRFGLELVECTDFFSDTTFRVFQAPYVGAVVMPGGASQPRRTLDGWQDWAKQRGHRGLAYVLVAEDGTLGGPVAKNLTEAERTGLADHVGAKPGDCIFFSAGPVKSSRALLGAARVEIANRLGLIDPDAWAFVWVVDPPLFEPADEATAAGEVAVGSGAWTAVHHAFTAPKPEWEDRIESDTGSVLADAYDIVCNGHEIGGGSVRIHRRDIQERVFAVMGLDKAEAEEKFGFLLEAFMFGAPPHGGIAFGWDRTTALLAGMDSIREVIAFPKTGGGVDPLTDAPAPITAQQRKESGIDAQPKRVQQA

[2] = molecular target: Shiga toxin 2 (Escherichia coli O157:H7) (UniProt P09385+P09386); test: E. coli 0.157:H7 Shiga Toxin SOP - stx2 screening assay; assay type: functional; set-up: scale not given: direction of the effect not stated beside the values; settings: 30 µM

| Structure (SMILES) | Percent Effect [1] | Percent Effect [2] |
| --- | --- | --- |
| O=C(c1cnccn1)N1CCOC2(CCN(Cc3ccsc3)CC2)C1 | -1.8% | -12.9% |
| O=S(=O)(C1CC1)N1C[C@H]2CCC[C@@]2(COc2ccccn2)C1 | 4.47% | -32.7% |
| OC1(Cn2ccc3ccncc32)CCN(Cc2ccccn2)CC1 | -0.402% | -26.5% |
| c1cncc(COCc2nnc3n2CCN(Cc2ccoc2)C3)c1 | -0.0297% | -40.3% |
| CCNC(=O)c1ccoc1CN1c2ccccc2CC1C (stereo not given) | 2.94% | -19.2% |
| CC(=O)NCC(=O)N1CCOC2(CCCN(c3cccnc3)C2)C1 (stereo not given) | 1.34% | -31.3% |
| CN1CC(c2ccccc2)CC12CCN(C(=O)c1ccc(F)cc1)CC2 (stereo not given) | -1.84% | 11.8% |
| CC(=O)N(Cc1ncc(C)o1)C1CCN(Cc2ccncc2Cl)C1 (stereo not given) | 2.91% | 16% |
| CN(C)C(=O)CN1C[C@@H]2CC[C@H](C1)N(Cc1cc(F)ccc1F)C2 | -0.16% | -37.1% |
| CCOC(=O)c1sc2ccsc2c1CN | -0.321% | 42.1% |
| CCCc1nc(CN2CCCC2Cn2cncn2)cs1 (stereo not given) | -4.65% | -7.55% |
| Cc1ccc(N2CCCC(NCC(=O)NC3CCOCC3)C2)nn1 (stereo not given) | 5.08% | -27.9% |
| Cc1nc(NCCc2ccc(Cl)cc2)cc(C(=O)N2CCCCC2)n1 | 12.4% | -69.6% |
| CC(C)NC(=O)[C@@H]1C[C@H](N)CN1C(=O)c1cc2c([nH]c1=O)CCCC2 | 2.4% | -1.55% |
| CCc1ccc(CN(CCCn2ccnc2)Cc2ccc(C)s2)o1 | 2.1% | -1.1% |
| Cc1cccc(CN2CCc3c(nc(N4CCCCC4C)[nH]c3=O)C2)n1 (stereo not given) | -1.15% | 21.7% |
| CC(Cn1ccnc1)NC(=O)C1(c2ccc3c(c2)OCCO3)CCCC1 (stereo not given) | -0.0286% | -20.7% |
| CN(C)S(=O)(=O)N1CCC2(CCCN(Cc3ccc(F)cc3)C2=O)C1 (stereo not given) | -2.05% | -20.5% |
| N#Cc1ccc(C(=O)N2CC[C@H]3[C@@H]2CCC(=O)N3c2cccnc2)cc1 | 2.4% | -9.02% |
| COc1cccn(CC(=O)N(C)CCOc2cc(C)cc(C)c2)c1=O | 38.9% | -20.3% |
| CN(C)c1cc(C(=O)NCCc2n[nH]c(=O)[nH]2)ccn1 | 0.719% | -0.859% |
| COCc1cc(NCCc2ccc(F)cc2)n2nccc2n1 | 4.6% | 4.14% |
| CC(C)c1nnc2n1CCN(C(=O)c1cccc(C(F)(F)F)c1)C2 | 0.896% | -0.987% |
| CCc1nc(C2CCCN2C(=O)c2ccc3c(c2)nc(C)n3C)no1 (stereo not given) | -0.367% | 2.43% |
| O=C([C@H]1C[C@H]2OCC[C@H]2N(C(=O)c2ccncc2)C1)N1CCCCO1 | -3.79% | -6.05% |

| Structure (SMILES) | Percent Effect [1] | Percent Effect [2] |
| --- | --- | --- |
| CCSCCNC(=O)C(c1cccc(F)c1)N(C)C (stereo not given) | 0.0558% | 12.8% |
| O=C(c1cccc2c1OCCO2)N1CCCC(n2ccnc2)C1 (stereo not given) | -1.01% | 21.1% |
| CCN1CCO[C@]2(CCC[C@H]2COCc2csc(C)n2)C1 | -0.869% | 7.16% |
| CCC(=O)N1CCCC(c2cc(Nc3ncccn3)nc(C)n2)C1 (stereo not given) | 1.35% | 12.4% |
| CC(=O)N(C)c1nc(CN2CCOC(Cn3cc(C)cn3)C2)cs1 (stereo not given) | -3.86% | -9.15% |
| CC(C)c1ncc2c(n1)CN(Cc1cccc(OCC(N)=O)c1)CC2 | 3.81% | 12.8% |
| Cc1nc(COC[C@]23COC[C@H]2CN(Cc2ccoc2)C3)cs1 | -0.55% | 4.86% |
| CCC(=O)NCCc1cc(N2CCN(C(C)=O)CC2)nc(C2CC2)n1 | -0.432% | -2.36% |
| O=C(CCNCC(F)(F)F)N1CCC(Nc2cccnn2)CC1 | 2.25% | -14.2% |
| Cn1nc2c(cc1=O)CN(Cc1nnc(C3CC3)o1)CC2 | 47.1% | -53.6% |
| CCCNC(=O)c1cc2c(nc1O)CCC(C)C2 (stereo not given) | -2.53% | -21.4% |
| Cc1nnc(NCC2(c3ccc(Cl)cc3Cl)CCOCC2)c(C#N)c1C | 1.93% | -16.4% |
| CN(C)C(=O)c1ccc2c(c1)N(C)C(CC(=O)NCc1ccno1)CO2 (stereo not given) | -2.42% | -9.52% |
| CN(C)c1ccc(NC(=O)NCc2ccccn2)cn1 | 3.94% | -60.4% |
| Cc1csc(N2CCN(C(=O)CCC(=O)c3ccc(C)s3)CC2)n1 | -2.27% | 8.56% |
| CCN(CC)c1ccc(C(=O)N(C)Cc2c(C)noc2C)cn1 | 3.51% | 32.5% |
| Fc1ccc(CN2CC[C@H]3O[C@@H](COCC4CCOCC4)CC[C@H]32)cc1 | 0.838% | -14.5% |
| CN(C)c1ncccc1CNS(=O)(=O)c1ccccc1F | 4.63% | -24.7% |
| CCn1cnnc1C1CCN(C(=O)c2ccc(Cl)s2)CC1 | -0.371% | -7.76% |
| CCc1nc(C2CCCN2C(=O)c2c[nH]c(C)n2)no1 (stereo not given) | -7.28% | 0.205% |
| Cc1noc2nc(C3CCN(Cc4cccnc4)CC3)cc(C(F)F)c12 | 1.32% | -52.2% |
| CC(=O)Nc1nc(C(=O)Nc2ccc(F)cc2)cs1 | -0.259% | -5.87% |
| CCCNC(=O)c1sccc1N(C)S(=O)(=O)c1ccc(Cl)cc1 | 12.9% | -24.4% |
| O=S(=O)(C1CC1)N1CCO[C@H]2[C@H](OCCN3CCCC3)CC[C@@H]21 | 2.59% | -32.7% |
| O=C(c1cc(F)ccc1F)C1CCN(C(=O)c2ccc(=O)[nH]n2)CC1 | 0.519% | 28.6% |

— ChEMBL document CHEMBL3988442, “University of Dundee, Small-Polar-MMV Screening Library” (2021)
